Source: PubChem BioAssay (NCI)
Compounds without any hit were thinned out: in the full panel of roughly 83,000, 20% have a hit.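 Activity criterion: percent growth below 10, measured after cells in 96-well plates were exposed to a single compound concentration for 48 hours.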 A number with no mark means an inactive call. Activity calls are given as the source filed them.

These compounds were tested on PC-3 prostate (assay: NCI-60 one-dose screen, 48 h (100 = growth as untreated, 0 = no growth, -100 = all killed)). Details: 10 µM unless noted.
Cn1cc(C(=O)NCCC(=N)N)cc1NC(=O)CN=C(N)N showed a growth of 92.5%.
Compound Nc1cccc2c(=S)c3ccccc3[nH]c12 has a growth of 82.5%.
With CCN1CCN(c2nc3ccccc3c3c(=O)c4cc(F)ccc4sc23)CC1 the growth was 78%.
Cc1ccc(N(CSc2ccc(Cl)cc2)CSc2ccc(Cl)cc2)cc1 showed a growth of 10.8%.
O=C1C(Cl)=C(NCCCN2CCOCC2)C(=O)c2ccccc21 gave a growth of 79.6%.
O=[N+]([O-])c1ccc(O)c2ncccc12 was tested, and the growth was 37.9%.
O=C(Nc1ccccc1)Oc1cccc2cccnc12 was tested, and the growth was 70.1%.
Cc1ccc(C)c2c1sc1nc3nc4sc5ccccc5n4c(=N)c3c(=O)n12 was tested, and the growth was 71.5%.
O=C(c1ccccc1)C(Br)C(Br)c1cccc([N+](=O)[O-])c1 (centres undefined) was tested, and the growth was 67.4%.
COc1cc(/C=C2\C(=O)Nc3ccccc32)cc(OC)c1O gave a growth of 51.2%.
In the case of O=c1ccc2ccccc2o1, the growth is reported as 82.2%.
Cc1nc(-c2ccccc2)cc2c(O)c(C(=O)N/N=C/Cc3ccccc3)[nH]c(=O)c12 was tested, and the growth was 90%.
CN1CCc2cccc3c2C1Cc1ccc(O)c(O)c1-3 (centres undefined) gave a growth of 65.6%.
Work on COc1cccc(C2C3=C(COC3=O)N(CCO)c3cc4c(cc32)CCC4)c1 (centres undefined) yielded a growth of 23.5%.
COc1cc(CNCCCN2C(=O)c3ccc4c5c(ccc(c35)C2=O)C(=O)N(CCCNCc2cc(OC)c(OC)c(OC)c2)C4=O)cc(OC)c1OC was tested, and the growth was -54.8% (active).
Work on O=C1C=CC(=O)N1CCCCCCCCCCN1C(=O)C=CC1=O yielded a growth of 82.2%.
Compound CCCCC/C=C\C/C=C/CCCCCCCCNC(=O)Nc1ccc([N+](=O)[O-])cc1 has a growth of 16.3%.
Clc1ccc(C2=NN(c3ccccc3)[C@H](c3cn(-c4ccccc4)nc3-c3ccccc3)C2)cc1 was tested, and the growth was 93.9%.
In the case of OB(O)c1ccccc1, the growth is reported as 101%.
In the case of COc1cccc2c(=O)c3c(sc12)c(NCCN(C)C)nc1ccccc13, the growth is reported as 23%.
O=C(N/N=C/c1ccc(F)cc1)c1[nH]c2ccc(I)cc2c1-c1ccccc1 gave a growth of 20.6%.
COc1ccc(-c2nc3sc(C)cn3c2/C=C/C(=O)c2cc(OC)c(OC)c(OC)c2)cc1 was tested, and the growth was 19%.

The compounds below were run on SK-MEL-5 melanoma in the same assay as above. Details: 10 µM unless noted.
In the case of COc1ccc(Sc2ccc3[nH]c(=O)nc(N)c3c2)cc1, the growth is reported as 103%.
CCN1C(=O)C2(Nc3ccccc3S2)c2cc(C)ccc21 (centres undefined) showed a growth of 95.1%.
CCOC(=O)c1cn2c3c(cc(F)cc3c1=O)C(CC)c1ccccc1C2 (centres undefined) showed a growth of 63.7%.
Compound Cc1nn(CC(=O)O)c2c1C(=O)CC(C)(C)C2 has a growth of 115%.
Work on O=C1/C(=C/c2ccc(Oc3ccccc3)cc2)N=C(c2ccccc2)N1CCc1cccs1 yielded a growth of 95.2%.
Compound COc1cccc(C2C3=C(COC3=O)N(CCO)c3cc4c(cc32)OCO4)c1 (centres undefined) has a growth of 30.8%.
Work on COc1ccc2c(c1)c(=O)oc1c(C)c(OCC(C)=O)ccc12 yielded a growth of 103%.
CC1=C(C/C=C(\C)CCC[C@H](C)CCC[C@H](C)CCCC(C)C)C(=O)c2ccccc2C1=O showed a growth of 112%.
Compound O=S(=O)(OCCO)c1ccccc1 has a growth of 94.4%.
For COc1ccc(-c2nc3sccn3c2/C=C/C(=O)c2cc(OC)c(OC)c(OC)c2)cc1OC, the growth was 5.76% (active).
Cc1nc(NN)c([N+](=O)[O-])c(NN)n1 showed a growth of 99.4%.
Work on COc1cc(/C=C2\C(=O)N(c3c(Cl)cccc3Cl)c3ccccc32)cc(OC)c1O yielded a growth of 32.3%.
In the case of COc1cc(C2C3=C(COC3=O)N(CCO)c3cc4c(cc32)OCO4)cc(OC)c1O (centres undefined), the growth is reported as 29.3%.
COc1ccccc1CNCCCCCCCCCCCCN1C(=O)c2ccc3c4c(ccc(c24)C1=O)C(=O)N(CCCCCCCCCCCCNCc1ccccc1OC)C3=O gave a growth of 78.4%.
Work on CCCCCCCCCCCCCCCC[N+]1(C)CCOCC1 yielded a growth of 40%.
In the case of Cn1cc(C(=O)NCCC(=N)N)cc1NC(=O)CN=C(N)N, the growth is reported as 101%.
Work on Nc1cccc2c(=S)c3ccccc3[nH]c12 yielded a growth of 91.4%.
In the case of CCN1CCN(c2nc3ccccc3c3c(=O)c4cc(F)ccc4sc23)CC1, the growth is reported as 82.8%.
Cc1ccc(N(CSc2ccc(Cl)cc2)CSc2ccc(Cl)cc2)cc1 was tested, and the growth was 65.5%.
O=C1C(Cl)=C(NCCCN2CCOCC2)C(=O)c2ccccc21 showed a growth of 67.5%.
Work on O=[N+]([O-])c1ccc(O)c2ncccc12 yielded a growth of 56.4%.
In the case of O=C(Nc1ccccc1)Oc1cccc2cccnc12, the growth is reported as 96.9%.
Cc1ccc(C)c2c1sc1nc3nc4sc5ccccc5n4c(=N)c3c(=O)n12 showed a growth of 94.6%.
For O=C(c1ccccc1)C(Br)C(Br)c1cccc([N+](=O)[O-])c1 (centres undefined), the growth was 77.1%.
Work on COc1cc(/C=C2\C(=O)Nc3ccccc32)cc(OC)c1O yielded a growth of 45.7%.
O=c1ccc2ccccc2o1 gave a growth of 107%.
With Cc1nc(-c2ccccc2)cc2c(O)c(C(=O)N/N=C/Cc3ccccc3)[nH]c(=O)c12 the growth was 107%.
Compound CN1CCc2cccc3c2C1Cc1ccc(O)c(O)c1-3 (centres undefined) has a growth of 97.5%.
COc1cccc(C2C3=C(COC3=O)N(CCO)c3cc4c(cc32)CCC4)c1 (centres undefined) was tested, and the growth was -16.2% (active).
For COc1cc(CNCCCN2C(=O)c3ccc4c5c(ccc(c35)C2=O)C(=O)N(CCCNCc2cc(OC)c(OC)c(OC)c2)C4=O)cc(OC)c1OC, the growth was -99.7% (active).
In the case of O=C1C=CC(=O)N1CCCCCCCCCCN1C(=O)C=CC1=O, the growth is reported as 95.8%.
CCCCC/C=C\C/C=C/CCCCCCCCNC(=O)Nc1ccc([N+](=O)[O-])cc1 gave a growth of 103%.
Clc1ccc(C2=NN(c3ccccc3)[C@H](c3cn(-c4ccccc4)nc3-c3ccccc3)C2)cc1 showed a growth of 114%.
In the case of OB(O)c1ccccc1, the growth is reported as 113%.
COc1cccc2c(=O)c3c(sc12)c(NCCN(C)C)nc1ccccc13 was tested, and the growth was 32.9%.
With O=C(N/N=C/c1ccc(F)cc1)c1[nH]c2ccc(I)cc2c1-c1ccccc1 the growth was -30% (active).
In the case of COc1ccc(-c2nc3sc(C)cn3c2/C=C/C(=O)c2cc(OC)c(OC)c(OC)c2)cc1, the growth is reported as 4.08% (active).
